Out of some 39,000 compounds screened, about 3,300 (8.5%) were called active. The full list was thinned out, with actives kept by preference.
Tested on: HepG2
Experiment: cytotoxicity call (relative viability < 0.9)
Settings: 10 µM

Structure (SMILES) | cytotoxicity call
COc1ccccc1CNC(=O)C[C@@H]1CC[C@H]2[C@@H](COC[C@H](O)CN2C(=O)Nc2ccc(Cl)cc2)O1 | inactive
CC(=O)N[C@H]1[C@H](O/N=[N+](\[O-])N2CCCC2)O[C@H](CO)[C@@H](O)[C@@H]1O | inactive
COc1ccc(S(=O)(=O)N(C)C[C@H]2Oc3c(NS(=O)(=O)c4cn(C)cn4)cccc3C(=O)N([C@H](C)CO)C[C@@H]2C)cc1 | inactive
C[C@@H]1CN([C@H](C)CO)C(=O)c2cc(NC(=O)CCN3CCOCC3)ccc2O[C@H]1CN(C)S(=O)(=O)c1ccc(F)cc1 | inactive
C[C@H]1CN([C@@H](C)CO)C(=O)c2cc(NC(=O)Nc3ccccc3)ccc2O[C@H]1CN(C)Cc1ccc(-c2ccccc2)cc1 | inactive
O=C(C[C@@H]1CC[C@@H]2[C@H](COC[C@@H](O)CN2C(=O)Nc2ccc(Cl)cc2)O1)NC1Cc2ccccc2C1 | active
C[C@H]1CN([C@@H](C)CO)C(=O)Cc2cc(NC(=O)C3CCCCC3)ccc2O[C@H]1CN(C)C(=O)Nc1cccc2ccccc12 | inactive
CO[C@@H](CCO)[C@@H](O)c1ccc(O)c(F)c1 | inactive
CCS(=O)(=O)N1C[C@]2(CCN(CC2)C(=O)c2cccnc2)c2c(n(c3cc(ccc23)OC)C)[C@@H]1CO | inactive
C[C@@H]1CN([C@@H](C)CO)C(=O)Cc2cc(NC(=O)CCC(F)(F)F)ccc2O[C@@H]1CN(C)Cc1ccc(Oc2ccccc2)cc1 | active
CC(C)NC(=O)N(C)C[C@H]1Oc2ccc(NC(=O)Nc3ccc4c(c3)OCO4)cc2CC(=O)N([C@H](C)CO)C[C@H]1C | inactive
CCS(=O)(=O)Nc1ccc2c(c1)C(=O)N(C)[C@H]1CC[C@@H](CC(=O)NCc3ccccc3F)O[C@H]1CO2 | inactive
C[C@H](CO)N1C[C@H](C)[C@H](CN(C)C(=O)C2CCCCC2)OCCCC[C@H](C)Oc2ccc(NC(=O)Nc3ccc(C(F)(F)F)cc3)cc2C1=O | inactive
COc1ccc(C#Cc2ccc3c(c2)[C@]2(C(=O)N3)[C@H](C(=O)O)[C@H]3C(=O)O[C@H](c4ccccc4)[C@H](c4ccccc4)N3[C@@H]2c2ccccc2OCCO)cc1 | inactive
C[C@H]1CN([C@@H](C)CO)C(=O)c2cccc(NC(=O)c3ccncc3)c2O[C@@H]1CN(C)Cc1ccc(Oc2ccccc2)cc1 | inactive
C[C@H](CO)N1C[C@H](C)[C@@H](CN(C)C(=O)Nc2cccc3ccccc23)OCCCC[C@H](C)Oc2ccc(NS(=O)(=O)c3cn(C)cn3)cc2C1=O | inactive
C[C@@H]1CN([C@@H](C)CO)C(=O)c2cc(NC(=O)Cc3ccccc3)ccc2O[C@@H](C)CCCCO[C@@H]1CN(C)C(=O)CCC(F)(F)F | inactive
C[C@@H]1CCCCO[C@@H](CN(C)Cc2ccc(C(=O)O)cc2)[C@@H](C)CN([C@@H](C)CO)C(=O)c2cc(NS(=O)(=O)c3ccc(F)cc3)ccc2O1 | inactive
Cc1ccccc1-c1ccc2c(c1)O[C@@H](CN(C)C(=O)Nc1ccc(C(F)(F)F)cc1)[C@@H](C)CN([C@@H](C)CO)S2(=O)=O | inactive
CO[C@H]1CN(C)C(=O)c2cc(NS(=O)(=O)c3cn(C)cn3)ccc2OC[C@@H](C)N(CC2CC2)C[C@@H]1C | inactive
C[C@H](CO)N1C[C@H](C)[C@H](CN(C)S(=O)(=O)c2ccc(Cl)cc2)Oc2c(NC(=O)Nc3ccc(C(F)(F)F)cc3)cccc2C1=O | inactive
Nc1ccn([C@@H]2C[C@@H](O)[C@H](CO)O2)c(=O)n1 | inactive
C[C@@H]1CCCCO[C@H](CN(C)Cc2ccc(C(F)(F)F)cc2)[C@@H](C)CN([C@H](C)CO)C(=O)c2cc(NC(=O)Nc3ccc4c(c3)OCO4)ccc2O1 | active

Structure (SMILES) | cytotoxicity call
CC(C)COCC(CN(Cc1ccccc1)c1ccccc1)N1CCCC1.Cl (stereo not drawn) | active
O=C(CCCCCNC(=O)OCc1ccc(CO[C@H]2C[C@@H](C3CCCCC3)C=C(C(=O)N3CCN(Cc4ccccc4)CC3)O2)cc1)NO | inactive
C[C@H]1CN([C@@H](C)CO)C(=O)Cc2cc(NC(=O)NC3CCCCC3)ccc2O[C@H]1CN(C)C(=O)Nc1cccc2ccccc12 | active
C[C@H](CO)N1C[C@H](C)[C@H](CN(C)S(=O)(=O)c2ccc(F)cc2)Oc2ccc(NC(=O)CCCN(C)C)cc2C1=O | inactive
COc1ccc(S(=O)(=O)Nc2ccc3c(c2)CC(=O)N([C@H](C)CO)C[C@@H](C)[C@H](CN(C)S(=O)(=O)c2cccs2)O3)cc1 | inactive
CCCNC(=O)N1C[C@]2(CCN(CC2)S(=O)(=O)c2ccccc2)c2c(n(c3cc(ccc23)OC)C)[C@H]1CO | inactive
C[C@@H]1CN([C@@H](C)CO)C(=O)c2cccc(NC(=O)Nc3ccc4c(c3)OCO4)c2O[C@@H]1CN(C)Cc1ccc(C(F)(F)F)cc1 | inactive
C[C@H](CO)N1C[C@H](C)[C@@H](CN(C)Cc2ccc(C(F)(F)F)cc2)Oc2c(NC(=O)Nc3ccc(C(F)(F)F)cc3)cccc2C1=O | inactive
C[C@@H]1CN([C@H](C)CO)C(=O)c2cc(NC(=O)CCC(F)(F)F)ccc2O[C@@H](C)CCCCO[C@@H]1CN(C)Cc1ccc(C(=O)O)cc1 | inactive
O=C(CCCCCC(=O)N/N=C/[C@H](O)[C@@H](O)[C@@H](O)[C@H](O)CO)NO | inactive
C[C@@H]1CN([C@@H](C)CO)C(=O)c2cc(NC(=O)Nc3ccc(F)cc3)ccc2O[C@@H](C)CCCCO[C@H]1CN(C)Cc1ccc(C(=O)O)cc1 | inactive
O=C(Nc1ccno1)NN1CCOCC1 | inactive
COc1ccc(CN(C)C[C@@H]2OCCCC[C@@H](C)Oc3ccc(NC(=O)Nc4ccc(F)cc4)cc3C(=O)N([C@@H](C)CO)C[C@H]2C)cc1 | active
CCCN(C)C[C@H]1OCCCC[C@@H](C)Oc2ccc(NC(=O)Nc3ccc(C(F)(F)F)cc3)cc2C(=O)N([C@H](C)CO)C[C@H]1C | inactive
C[C@@H]1CN([C@@H](C)CO)C(=O)c2c(c3ccccc3n2C)-c2ccccc2CO[C@@H]1CN(C)C(=O)Nc1ccccc1 | inactive
C[Si](C)(C)O[Si](C)(C)O[Si](C)(C)C | inactive
O=C(C[C@@H]1CC[C@H](NC(=O)CN2CCOCC2)[C@H](CO)O1)NCCc1ccncc1 | inactive
Cc1noc(C)c1S(=O)(=O)Nc1ccc2c(c1)C(=O)N([C@H](C)CO)C[C@@H](C)[C@H](CN(C)CC1CC1)O2 | inactive
C[C@H]1CN([C@@H](C)CO)C(=O)c2cccc(NC(=O)C3CCOCC3)c2O[C@H]1CN(C)Cc1ccc(-c2ccccc2)cc1 | inactive
CC(C)(C)[S@](=O)N1Cc2cc(C(=O)NCc3ccc4c(c3)OCO4)nc(-c3cccc(-c4ccncc4)c3)c2[C@@H]1CCO | inactive
COc1ccc(NC(=O)Nc2ccc3c(c2)C(=O)N([C@@H](C)CO)C[C@@H](C)[C@@H](CN(C)Cc2ccc(Cl)c(Cl)c2)O3)cc1 | inactive
COc1ccc2c(c1)C(=O)C(=O)N2 | inactive
COc1ccc(-c2c(O)c3c(OC)c4c(cc3oc2=O)OC(C)(C)C=C4)cc1 | inactive

Structure (SMILES) | cytotoxicity call
C[C@@H]1CN([C@H](C)CO)C(=O)c2cccc(NC(=O)c3ccncc3)c2O[C@H]1CN(C)S(=O)(=O)c1ccc(F)cc1 | inactive
C[C@@H]1CN([C@H](C)CO)C(=O)c2cccc(NS(=O)(=O)c3cn(C)cn3)c2O[C@@H]1CN(C)Cc1ccncc1 | inactive
C[C@H](CO)N1C[C@H](C)[C@@H](CN(C)S(C)(=O)=O)OCCCC[C@H](C)Oc2ccc(NS(C)(=O)=O)cc2C1=O | inactive
COc1ccc(CN(C)C[C@@H]2Oc3ccc(NC(=O)C4CC4)cc3CC(=O)N([C@@H](C)CO)C[C@H]2C)cc1 | inactive
COc1cc(CO)cc(I)c1O[C@H]1C=C(C(=O)NCCO)C[C@@H](NC[C@@H]2CCCO2)[C@@H]1O | inactive
COC(=O)c1ccc(O)cc1 | inactive
CCCCCCCCNC(C)C(O)c1ccc(SC(C)C)cc1 (stereo not drawn) | active
C[C@@H]1CN([C@H](C)CO)C(=O)c2cc(NC(=O)NC3CCCCC3)ccc2O[C@@H](C)CCCCO[C@H]1CN(C)C(=O)Nc1ccc(F)cc1 | inactive
C[C@@H]1CN([C@H](C)CO)C(=O)c2cc(NC(=O)C3CCCCC3)ccc2O[C@@H]1CN(C)Cc1ccc(Oc2ccccc2)cc1 | active
CC(C)(C)S(=O)N1Cc2cc(C(=O)NCc3ccc4c(c3)OCO4)nc(-c3cccc(-c4cccc(F)c4)c3)c2[C@H]1CCO (stereo partly drawn) | active
CCCN(C)C[C@@H]1OCCCC[C@@H](C)Oc2ccc(NC(=O)Nc3ccc(C(F)(F)F)cc3)cc2C(=O)N([C@H](C)CO)C[C@@H]1C | active
COc1cccc(S(=O)(=O)N2C[C@@H](O)COC[C@@H]3O[C@@H](CC(=O)N4CCOCC4)CC[C@H]32)c1 | inactive
COc1ccc([Si](C)(C)[C@@H]2[C@@H](CCOC(=O)NCCCCCC(=O)NO)O[C@@]3(C(=O)N(Cc4ccccc4)c4ccc(NC(=O)[C@@H](C)OC(=O)NCCCCCC(=O)NO)cc43)[C@H]2C)cc1 | inactive
O=C(N[C@@H]1CC[C@H](CCNS(=O)(=O)c2ccc(F)cc2)O[C@@H]1CO)C1CC1 | inactive
Cc1ccc(S(=O)(=O)Nc2ccc3c(c2)C(=O)N([C@H](C)CO)C[C@@H](C)[C@H](CN(C)C(=O)NC2CCCCC2)OCCCC[C@@H](C)O3)cc1 | inactive
Cc1noc(C)c1NC(=O)Nc1ccc2c(c1)CC(=O)N([C@H](C)CO)C[C@@H](C)[C@@H](CN(C)Cc1ccc(Cl)c(Cl)c1)O2 | inactive
C[C@@H]1CN([C@@H](C)CO)C(=O)Cc2cc(NC(=O)c3ccncc3)ccc2O[C@H]1CN(C)S(=O)(=O)c1ccc(F)cc1 | inactive
C[C@@H]1CN([C@@H](C)CO)C(=O)c2cccc(NC(=O)c3ccc(-c4nccs4)cc3)c2O[C@@H]1CN(C)C(=O)Nc1ccc2c(c1)OCO2 | inactive
C[C@@H]1CCCCO[C@H](CN(C)C(=O)Nc2ccc3c(c2)OCO3)[C@@H](C)CN([C@H](C)CO)C(=O)c2cc(NC(=O)c3ccccc3)ccc2O1 | inactive
C[C@@H]1CN([C@H](C)CO)C(=O)c2cccc(NC(=O)Nc3ccc4c(c3)OCO4)c2O[C@H]1CN(C)S(C)(=O)=O | inactive
C[C@@H]1CN([C@@H](C)CO)C(=O)Cc2cc(NS(=O)(=O)c3ccc(Cl)cc3)ccc2O[C@@H]1CN(C)Cc1ccc(C(=O)Nc2ccccc2N)cc1 | inactive
O=C(C[C@@H]1C=C[C@H](NC(=O)C2CC2)[C@H](CO)O1)NCCCN1CCOCC1 | inactive
